In article PMC5540273 (PLoS ONE, 2017):

Experiments:
Conditions in all cases: concentration: 1 μM, replicates: in singlicate; n = 1
[1] = test system: SGK3
[2] = test system: SGK
[3] = test system: SIK2
[4] = test system: SIK
[5] = test system: SLK
[6] = test system: T1, SNARK
T1 construct: gene NUAK2

[7] = test system: SNRK
[8] = test system: SRC
[9] = test system: SRMS
[10] = test system: SRPK1
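Note: KINOMEscan kinase panel screen.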

SMILES	%Inh [1]	%Inh [2]	%Inh [3]	%Inh [4]	%Inh [5]	%Inh [6]	%Inh [7]	%Inh [8]	%Inh [9]	%Inh [10]
Cn1cnc2c(N)ncnc21 [SKF-97623]	0%	0%	27%	0%	0%	0%	0%	0%	0%	0%
Nc1cccc(-c2ccc3c(N)n[nH]c3c2)n1 [GSK2192730]	34%	2%	0%	0%	0%	19%	0%	0%	0%	33%
COc1ccc(CSc2nnc(-c3ccc4nccn4c3)o2)cc1C(F)(F)F	61%	8%	29%	13%	14%	77%	5%	7%	3%	20%
O=c1cc(N2CCOCC2)nc2n(Cc3ccccc3F)ccn12 [GSK2297428]	4%	0%	0%	0%	28%	0%	0%	0%	0%	0%
CC(=O)c1c(C)c2cnc(Nc3ccn(C)n3)nc2n(C2CCCC2)c1=O	26%	0%	0%	0%	34%	6%	0%	0%	0%	0%
Fc1ccc(-c2nc3n(c2-c2ccncc2)CCS3)cc1 [GI98581]	0%	0%	0%	17%	25%	0%	0%	9%	0%	23%
Nc1ncnc2occ(-c3ccc4c(c3)CCN4C(=O)Cc3cc(F)ccc3F)c12 [GSK2645446]	1%	0%	0%	0%	5%	7%	0%	0%	0%	16%
Cn1cncc1-c1cc2c(Nc3ccc(OCc4ccccc4)cc3)ncnc2cn1 [GW281179]	0%	4%	0%	0%	19%	0%	0%	0%	0%	18%
CS(=O)(=O)Cc1ccc(Nc2nccc(-c3c(-c4cccc(NC(=O)C5CCCCC5)c4)nn4ncccc34)n2)cc1 [GSK350559]	0%	46%	0%	0%	53%	7%	16%	30%	3%	29%
Cc1c(Cn2c(C)c(C)n3c(=O)cc(N4CCOCC4)nc23)cccc1C(F)(F)F [GSK2328680]	0%	16%	0%	0%	22%	0%	0%	0%	0%	6%
COC(=O)c1cccc(NC(=O)NC2CCN(c3ccnc(Nc4ccc(OC)cc4)n3)C2)c1 (centres unmarked) [GSK1379746]	0%	9%	0%	0%	7%	0%	0%	0%	0%	0%
COc1ccc(-c2coc3ccc(-c4nnc(C)o4)cc23)cc1	0%	0%	3%	0%	5%	0%	0%	20%	0%	9%
CC(C)c1ccc(O)cc1Nc1ccnc2ccc(C(F)(F)F)cc12 [GW482059]	4%	7%	0%	0%	9%	3%	0%	14%	0%	35%
O=C(Nc1n[nH]c2nc(-c3ccco3)c(Br)cc12)C1CCN(Cc2ccccc2)C1.O=C(O)[C@H](O)[C@@H](O)C(=O)O (centres unmarked) [SB-742034]	24%	18%	9%	52%	8%	11%	0%	0%	17%	28%
CNc1nc(-c2ccc3c(N)n[nH]c3c2)cc(N2C[C@@H](C(=O)Nc3ccccc3)CC[C@H]2C)n1 [GSK2298859]	1%	0%	0%	4%	19%	8%	0%	2%	0%	33%
COc1ccc(CSc2nnc(-c3ccc4ncsc4c3)o2)cc1C(F)(F)F	0%	2%	0%	11%	15%	0%	0%	3%	0%	10%
CCc1ccc(-c2ccc3c(c2)-c2n[nH]cc2S(=O)(=O)N3C)cc1	0%	0%	13%	29%	0%	0%	1%	0%	1%	0%
